# Results published in PubChem BioAssay (NCATS).
# Results filed as inconclusive are left out. Entries that show only a call come without a potency. The source made the active and inactive calls. Unless noted, calls follow the shape of the dose curve; as a rule, active = well fitted curve in the direction sought with a large enough effect; inconclusive = small, poorly fitted or top-dose-only effect, or another doubt; inactive = no such curve, though single readings can be large; an effect the other way counts as inactive or inconclusive.
# Tests used:
# [1] = Confirmation and Secondary Assay for Modulators of Hemoglobin Beta Chain Splicing at IVS2 654 locus (AID 910);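 also: HeLa cells stably carrying EGFP split by mutant beta-globin IVS2-654 intron; per-well total GFP intensity by laser scanning cytometry after 2-day treatment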;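 also: potency is read from the fitted curve at half-maximal effect; potency of activators that raise GFP signal by restoring correct splicing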
# Procedure, shortened: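 Readout: per-well total peak green fluorescence (488 nm ex, 500–520 nm em) from objects 5–250 µm, reflecting correct splicing of an EGFP-654 reporter. Compounds were applied for 2 days at 37 °C to overnight-plated HeLa EGFP-654 cells; controls were DMSO and 500 nM IVS2-654 PNA.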
# [2] = Confirmation and Secondary Assay for Modulators of Hemoglobin Beta Chain Splicing at IVS2 705 locus (AID 930);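 also: HeLa cells stably expressing the EGFP-705 splicing reporter; GFP fluorescence per well restored by corrected splicing of the IVS2-705 intron in EGFP; series mostly up to about 46 µM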
# Procedure, shortened: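 Per-well GFP, captured at 1 x 8 µm resolution with 488 nm excitation, served as the read-out for HeLa EGFP-705 cells incubated 2 days with test compound versus DMSO.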
# [3] = target: Cytochrome P450 3A4 (Homo sapiens) (UniProt P08684); assay: qHTS Assay for Inhibitors and Substrates of Cytochrome P450 3A4 (AID 884); also: nearly all actives have a fitted effect of over 50% in size; also: potency is read from the fitted curve at half-maximal effect
# Cytochrome P450 3A4 (Homo sapiens), sequence (P08684 whole entry, looked up): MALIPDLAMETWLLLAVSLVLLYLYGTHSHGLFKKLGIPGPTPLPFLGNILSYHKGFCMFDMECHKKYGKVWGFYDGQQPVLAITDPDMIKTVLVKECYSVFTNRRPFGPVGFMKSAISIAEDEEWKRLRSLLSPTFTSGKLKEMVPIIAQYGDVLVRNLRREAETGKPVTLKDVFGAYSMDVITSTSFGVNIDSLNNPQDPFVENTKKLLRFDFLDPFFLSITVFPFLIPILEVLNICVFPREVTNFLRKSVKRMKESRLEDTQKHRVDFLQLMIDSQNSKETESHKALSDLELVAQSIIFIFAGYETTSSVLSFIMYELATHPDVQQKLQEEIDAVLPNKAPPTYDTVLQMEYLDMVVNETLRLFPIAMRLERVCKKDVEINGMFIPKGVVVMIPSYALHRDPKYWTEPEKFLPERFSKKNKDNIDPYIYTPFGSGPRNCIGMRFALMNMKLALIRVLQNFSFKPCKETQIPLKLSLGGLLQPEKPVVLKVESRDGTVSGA
# Procedure, shortened: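 20 nM human CYP3A4 with 25 uM Luciferin-PPXE (at KM) in 200 mM KPO4, preincubated 10 min with compound; NADPH regeneration started a 60 min RT reaction. Luciferin detected by luminescence, normalized to 57 uM ketoconazole as full inhibition.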
# [4] = target: DNA dC->dU-editing enzyme APOBEC-3G (Homo sapiens) (UniProt Q9HC16); assay: qHTS for inhibitors of Vif-A3G interactions: Validation (AID 588379)
# DNA dC->dU-editing enzyme APOBEC-3G (Homo sapiens), sequence (Q9HC16 whole entry, looked up): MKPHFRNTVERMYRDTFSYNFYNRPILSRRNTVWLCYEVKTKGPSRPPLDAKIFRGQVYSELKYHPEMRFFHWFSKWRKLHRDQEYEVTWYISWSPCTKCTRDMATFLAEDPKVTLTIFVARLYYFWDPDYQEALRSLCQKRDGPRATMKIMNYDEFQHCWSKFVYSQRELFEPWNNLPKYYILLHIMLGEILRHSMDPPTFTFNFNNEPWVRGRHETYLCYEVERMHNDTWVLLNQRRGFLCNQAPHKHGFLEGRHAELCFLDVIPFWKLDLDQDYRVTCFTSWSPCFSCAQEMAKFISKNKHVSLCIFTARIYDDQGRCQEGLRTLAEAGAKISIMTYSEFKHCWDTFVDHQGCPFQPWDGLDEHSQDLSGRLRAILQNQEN
# Procedure, shortened: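 HeLa cells stably expressing Vif and A3G-eYFP, 700 cells/well, incubated overnight at 37 deg C, then exposed to compound overnight at 37 deg C. Inhibition of Vif-mediated degradation read as increased yellow fluorescence (Ex 488/Em 500-530) by laser-scanning cytometry.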
# [5] = target: Cytochrome P450 3A4 (Homo sapiens) (UniProt P08684); assay: qHTS Assay for Activators of Cytochrome P450 3A4 (AID 885); also: nearly all actives have a fitted effect of over 65% in size
# Procedure, shortened: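 Human CYP3A4 (20 nM) with Luciferin-PPXE at 25 uM (its KM) in 200 mM KPO4; 10 min compound preincubation, then NADPH regeneration and 60 min reaction at RT. Luciferin read by luminescence; normalized to 57 uM ketoconazole full inhibition.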
# [6] = target: Peroxisome proliferator-activated receptor delta (Homo sapiens) (UniProt Q03181); assay: qHTS assay for small molecule agonists of peroxisome proliferator-activated receptor delta signaling (AID 588534; calls by dose curve)
# Peroxisome proliferator-activated receptor delta (Homo sapiens), sequence (Q03181 whole entry, looked up): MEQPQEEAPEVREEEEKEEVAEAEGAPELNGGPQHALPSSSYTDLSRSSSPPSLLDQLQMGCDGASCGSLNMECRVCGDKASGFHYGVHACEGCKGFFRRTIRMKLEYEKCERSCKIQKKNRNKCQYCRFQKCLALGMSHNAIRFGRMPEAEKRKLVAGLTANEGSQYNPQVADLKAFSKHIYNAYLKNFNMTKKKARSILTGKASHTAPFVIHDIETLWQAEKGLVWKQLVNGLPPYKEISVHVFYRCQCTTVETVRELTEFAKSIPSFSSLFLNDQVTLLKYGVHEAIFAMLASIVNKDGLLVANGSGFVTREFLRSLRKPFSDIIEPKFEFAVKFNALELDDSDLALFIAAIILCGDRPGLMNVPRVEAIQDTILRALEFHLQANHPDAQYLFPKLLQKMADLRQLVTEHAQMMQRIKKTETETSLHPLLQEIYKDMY
# Procedure, shortened: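 Reporter cells were plated and held 5 hrs at 37 C before compounds were added. After 18 hrs at 37 C, CCF4 dye was loaded for 2 hrs at RT and fluorescence measured.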
# [7] = target: Bile acid receptor (Homo sapiens) (UniProt Q96RI1); assay: qHTS assay for small molecule agonists of farnesoid X receptor signaling (AID 588527; calls by dose curve; also: series mostly up to about 77 µM); details: HEK293T FXR-UAS-bla, beta-lactamase ratio, 16 h; activation: stronger effect = higher value
# Bile acid receptor (Homo sapiens), sequence (Q96RI1 whole entry, looked up): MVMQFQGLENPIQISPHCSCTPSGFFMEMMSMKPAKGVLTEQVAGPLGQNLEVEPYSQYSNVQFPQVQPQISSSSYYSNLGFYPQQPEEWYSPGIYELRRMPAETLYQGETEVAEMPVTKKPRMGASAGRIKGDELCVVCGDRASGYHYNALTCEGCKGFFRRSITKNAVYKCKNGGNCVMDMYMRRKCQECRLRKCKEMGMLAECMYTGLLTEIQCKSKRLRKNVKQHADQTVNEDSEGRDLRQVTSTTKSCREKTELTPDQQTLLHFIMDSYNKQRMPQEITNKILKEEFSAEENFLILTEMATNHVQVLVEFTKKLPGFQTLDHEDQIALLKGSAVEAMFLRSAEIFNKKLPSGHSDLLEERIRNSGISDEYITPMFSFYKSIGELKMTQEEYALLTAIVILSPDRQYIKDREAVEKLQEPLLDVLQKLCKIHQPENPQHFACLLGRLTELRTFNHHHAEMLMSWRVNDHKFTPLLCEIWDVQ
# Procedure, shortened: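 FXR-UAS-bla HEK293T cells (10% dialyzed FBS) preincubated 5-7 h at 37 C, then compounds at up to 92 uM for 16 h at 37 C. CCF4 beta-lactamase read-out after 2 h RT. Normalized to chenodeoxycholic acid (100 uM) and DMSO; Hill fit gave EC50 and efficacy.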
# [8] = target: Vitamin D3 receptor (Homo sapiens) (UniProt P11473); assay: qHTS assay for small molecule agonists of vitamin D receptor signaling (AID 588543; calls by dose curve)
# Vitamin D3 receptor (Homo sapiens), sequence (P11473 whole entry, looked up): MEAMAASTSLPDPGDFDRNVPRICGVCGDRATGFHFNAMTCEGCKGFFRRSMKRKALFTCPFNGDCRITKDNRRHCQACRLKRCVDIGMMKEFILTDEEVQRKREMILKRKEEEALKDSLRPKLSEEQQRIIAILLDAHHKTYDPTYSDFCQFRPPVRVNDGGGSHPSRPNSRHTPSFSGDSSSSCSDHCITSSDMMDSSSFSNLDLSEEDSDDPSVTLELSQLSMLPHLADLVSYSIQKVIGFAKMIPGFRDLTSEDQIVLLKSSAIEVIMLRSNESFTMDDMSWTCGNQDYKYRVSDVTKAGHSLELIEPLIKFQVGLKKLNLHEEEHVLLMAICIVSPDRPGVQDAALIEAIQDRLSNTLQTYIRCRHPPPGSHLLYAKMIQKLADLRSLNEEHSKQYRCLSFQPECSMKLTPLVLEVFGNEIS
# Procedure, shortened: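 Measured: β-lactamase reporter activity (CCF4, 405 nm excitation, 460/530 nm emission) in HEK293T VDR-UAS-bla cells after 16 h compound exposure at 37 °C. Normalization against 50 nM 1α,25-dihydroxyvitamin D3 and DMSO; Hill-fit EC50.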
# [9] = target: Thyroid hormone receptor beta (Homo sapiens) (UniProt P10828); assay: qHTS assay for small molecule agonists of thyroid hormone receptor beta signaling (AID 588545; calls by dose curve)
# Thyroid hormone receptor beta (Homo sapiens), sequence (P10828 whole entry, looked up): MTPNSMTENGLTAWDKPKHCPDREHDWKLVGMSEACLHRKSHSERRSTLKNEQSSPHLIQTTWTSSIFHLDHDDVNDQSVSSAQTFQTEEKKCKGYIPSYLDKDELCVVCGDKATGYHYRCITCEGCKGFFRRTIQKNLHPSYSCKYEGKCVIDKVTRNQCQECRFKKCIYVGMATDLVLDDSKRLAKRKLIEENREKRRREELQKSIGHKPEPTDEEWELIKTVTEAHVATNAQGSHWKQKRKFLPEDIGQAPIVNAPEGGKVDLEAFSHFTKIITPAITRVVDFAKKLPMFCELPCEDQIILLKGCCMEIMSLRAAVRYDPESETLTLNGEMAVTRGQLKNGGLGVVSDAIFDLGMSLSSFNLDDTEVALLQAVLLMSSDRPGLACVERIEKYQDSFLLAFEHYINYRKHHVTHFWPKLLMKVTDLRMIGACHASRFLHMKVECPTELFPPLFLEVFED
# Procedure, shortened: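 Beta-lactamase reporter activity under TR response element control is measured in HEK 293 cells after 18 hrs compound exposure. Signal is ratiometric CCF4 fluorescence, 460/530 nm.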
# [10] = qHTS assay for small molecule antagonists of retinoid X receptor alpha signaling (AID 588546); details: HEK293T RXRa-UAS-bla, beta-lactamase ratio, antagonist mode; measured here: W530 green channel, cytotoxicity proxy;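 also: cells stimulated with 9-cis-retinoic acid as agonist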
# Procedure, shortened: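 Beta-lactamase reporter inhibition, read as CCF4 fluorescence ratio (ex 405, em 460/530 nm) after 2 h at RT. HEK293T UAS-bla cells, 2500/well, were stimulated with 9-cis-RA at 500 or 100 nM final alongside test compound for 18 h at 37 C.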
# [11] = target: Thyroid hormone receptor beta (Homo sapiens) (UniProt P10828); assay: qHTS assay for small molecule antagonists of thyroid hormone receptor beta signaling (AID 588547; active = well fitted inhibition curve with a large enough effect in the signal ratio, with a control signal flat, not every such curve was filed as active; the % refers to the signal ratio;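 also: cells stimulated with 0.4 nM T3 agonist during compound exposure; series mostly up to about 77 µM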); details: TR-UAS-bla HEK293, beta-lactamase ratio, antagonist mode, 18 h
# Procedure, shortened: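 Inhibition of T3-driven (0.4nM final) beta-lactamase reporter activity was measured over 0.59 nM to 92 uM compound after 18 h at 37 C. The cells were GripTite HEK293 TR-UAS-bla in charcoal/dextran-stripped serum, with CCF4 ratio read-out and IC50 from Hill fits.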
# [12] = qHTS assay for environmental chemicals that activate the Aryl hydrocarbon Receptor (AhR) signaling pathway (AID 651777); details: 1A2-DRE human hepatoma cells, luciferase, 24 h; activation: stronger effect = higher value; also: nearly all actives have a fitted effect of over 15% in size; also: potency is read from the fitted curve at half-maximal effect
# Procedure, shortened: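 Measured luciferase activity, read 30 min after One-Glo addition at room temperature, from human hepatoma cells bearing a dioxin response element–CYP1A2 promoter reporter and exposed to compound for 24 hr at 37 C.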
# [13] = target: Peroxisome proliferator-activated receptor alpha (Homo sapiens) (UniProt Q07869); assay: qHTS assay for small molecule agonists of the peroxisome proliferator-activated receptor alpha (PPARalpha) signaling pathway (AID 651778); details: PathHunter PPARalpha complementation, chemiluminescence, 6 h; max response: stronger effect = higher value
# Peroxisome proliferator-activated receptor alpha (Homo sapiens), sequence (Q07869 whole entry, looked up): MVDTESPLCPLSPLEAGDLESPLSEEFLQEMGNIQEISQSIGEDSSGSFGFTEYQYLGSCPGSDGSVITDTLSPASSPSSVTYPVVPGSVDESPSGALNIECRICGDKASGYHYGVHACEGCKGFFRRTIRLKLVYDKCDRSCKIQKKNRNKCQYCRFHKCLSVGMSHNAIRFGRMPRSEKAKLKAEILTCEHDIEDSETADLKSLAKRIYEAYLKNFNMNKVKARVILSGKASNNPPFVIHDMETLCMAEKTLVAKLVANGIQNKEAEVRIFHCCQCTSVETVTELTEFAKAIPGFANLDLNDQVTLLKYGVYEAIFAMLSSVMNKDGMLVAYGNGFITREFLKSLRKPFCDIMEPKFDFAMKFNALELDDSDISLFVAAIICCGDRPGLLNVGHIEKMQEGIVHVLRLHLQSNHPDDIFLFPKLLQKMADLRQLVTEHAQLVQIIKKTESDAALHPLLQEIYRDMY
# Procedure, shortened: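 Chemiluminescence from complemented enzyme reported PPARalpha activation in cells after 6 hr of compound treatment at 37 C. The detection reagent was incubated for 60 min at room temperature, and compounds were scored as agonists.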
# [14] = qHTS assay for small molecule agonists of the antioxidant response element (ARE) signaling pathway measured by Nrf2-dependant transcriptional activity - cell viability counter screen (AID 720653; active = well fitted curve in the direction sought with a large enough effect in the repeat runs; an effect the other way counts as inactive or inconclusive; also: potency is read from the fitted curve at half-maximal effect); details: ARE-bla HepG2 viability, CellTiter-Glo ATP luminescence, 16 h; max response: stronger effect = lower value
# Procedure, shortened: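 Cytotoxicity counter screen: intracellular ATP quantified by CellTiter-Glo luminescence in the same ARE-bla HepG2 plates, after 16 h compound exposure and a 2 h beta-lactamase substrate step.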
# [15] = qHTS assay for cell viability of HEK293 cells (AID 743288); details: ATP luminescence (CellTiter-Glo), 18 h; max response: stronger effect = lower value; also: nearly all actives have a fitted effect of over 50% in size; also: potency is read from the fitted curve at half-maximal effect
# Procedure, shortened: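 Luminescent ATP quantitation served as the viability read-out. Cells (parental HEK293, 2,000/well) received compounds after at least 5 h at 37 C and were exposed for 18 h before a 30 min room-temperature reagent step.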
smiles,measurement,setting,value
NC1C[C@H]1c1ccccc1 (some centres undefined),Potency,[1],inactive
same,outcome,[2],inactive
CC1(C)S[C@H]2[C@@H](N)C(=O)N2[C@H]1C(=O)O,Potency,[3],inactive
same,outcome,[4],inactive
COC(=O)[C@]1(C)CC[C@@]2(C)CC[C@@]3(C)C4=CC=C5C(=CC(=O)C(O)=C5C)[C@@]4(C)CC[C@@]3(C)C2C1 (some centres undefined),Potency,[5],inactive
same,Potency,[1],inactive
same,outcome,[2],inactive
OCC(O)Cc1ccc2c(c1)OCO2 (centres undefined),Potency,[5],inactive
same,Potency,[1],inactive
same,outcome,[2],inactive
CN(CCC(N)CC(=O)NC1C=CC(n2ccc(N)nc2=O)OC1C(=O)O)C(=N)N (centres undefined),Potency,[3],0.199 µM (active)
same,Potency,[5],inactive
same,Potency,[1],inactive
same,outcome,[2],inactive
CC(C)=O,outcome,[6],inactive
NCC(N)C(=O)c1ccccc1 (centres undefined),Potency,[3],inactive
same,Potency,[1],inactive
same,outcome,[2],inactive
COc1c2c(c(CC=C(C)C)c3oc(=O)c(-c4ccc(O)cc4)c(O)c13)OC(C)(C)C=C2,Potency,[5],inactive
same,Potency,[1],inactive
same,outcome,[2],inactive
O=C(NC(=O)c1c(F)cccc1F)Nc1ccc(Cl)cc1,Potency,[3],inactive
same,Potency,[1],inactive
same,outcome,[2],inactive
same,activation,[7],1.72% (inactive)
same,outcome,[8],inactive
same,Potency,[9],inactive
same,max response,[10],-10.4%
same,activity change % (negative = inhibition),[11],-1.34% (inactive)
same,Potency,[12],2.51 µM (active)
same,max response,[13],-1.48% (inactive)
same,max response,[14],-7.3% (inactive)
same,max response,[15],-0.376% (inactive)
CC(=O)Oc1c2c(c(CC=C(C)C)c3c1C(=O)C1=CC4CC5C(C)(C)OC(C/C=C(\C)C(=O)O)(C4=O)[C@]15O3)OC(C)(CCC=C(C)C)C=C2 (some centres undefined),Potency,[3],12.6 µM (active)
same,Potency,[5],inactive
same,Potency,[1],inactive
same,outcome,[2],inactive
CCC1C2CC3C4N(C)c5ccccc5[C@]45CC(C2C5O)N3C1O (some centres undefined),Potency,[3],inactive
same,Potency,[1],inactive
same,outcome,[2],inactive
CC1=CC(=O)c2c(O)cccc2C1=O,Potency,[3],inactive
same,Potency,[5],inactive
same,Potency,[1],inactive
same,outcome,[2],inactive
same,outcome,[4],inactive
Cc1cccc2c3c(ccc12)C1=C(C(=O)C3=O)C(C)CO1 (centres undefined),Potency,[5],inactive
CC1CC(Cl)CCC1C(=O)OC(C)(C)C (centres undefined),Potency,[3],inactive
same,Potency,[1],inactive
same,outcome,[2],inactive
COC(=O)/C(C)=C\CC12OC(C)(C)C3CC(C=C4C(=O)c5c(OC)c6c(c(CC=C(C)C)c5OC431)OC(C)(CCC=C(C)C)C=C6)C2=O (centres undefined),Potency,[5],inactive
same,Potency,[1],inactive
same,outcome,[2],inactive
CC[C@]1(O)CC(O[C@@H]2CC(N(C)C)C(O)C(C)O2)c2c(cc3c(c2O)C(=O)c2c(O)cccc2C3=O)C1C(=O)OC (some centres undefined),Potency,[5],inactive
same,Potency,[1],15.8 µM (active)
CC(=O)OC1C2CCC3C1(CC(O)[C@@]1(O)[C@@H](CC(O)C1(C)C)[C@]3(C)O)C[C@@]2(C)O (some centres undefined),Potency,[3],inactive
same,Potency,[1],inactive
same,outcome,[2],inactive
C[C@@]12C=CC(=O)C=C1CCC1C2CC[C@]2(C)C(=O)CCC12 (some centres undefined),Potency,[3],inactive
same,Potency,[1],inactive
same,outcome,[2],inactive
CCCCN(CC)c1c([N+](=O)[O-])cc(C(F)(F)F)cc1[N+](=O)[O-],Potency,[5],inactive
same,Potency,[1],inactive
same,outcome,[2],inactive
same,outcome,[6],inactive
same,outcome,[8],inactive
same,Potency,[9],inactive
same,max response,[10],-9.26%
same,activity change % (negative = inhibition),[11],-21.6% (inactive)
same,activation,[12],-0.444% (inactive)
same,max response,[13],-2.71% (inactive)
same,max response,[14],-14.4% (inactive)
same,max response,[15],-10.2% (inactive)
O=C1C=C2C(=CCOC2O)O1 (centres undefined),Potency,[1],inactive
same,outcome,[2],inactive
same,activation,[7],-4.19% (inactive)
same,outcome,[6],inactive
same,outcome,[8],inactive
same,max response,[13],0.776% (inactive)
same,Potency,[15],8.91 µM (active)
CN1[C@H]2CC(OC(=O)[C@H](CO)c3ccccc3)C[C@H]1[C@H]1O[C@H]12 (some centres undefined),outcome,[6],inactive
CC(C)N(C(=O)CCl)c1ccccc1,Potency,[1],inactive
same,outcome,[2],inactive
same,outcome,[8],inactive
same,Potency,[9],inactive
same,activation,[12],-1.87% (inactive)
same,max response,[13],-1.12% (inactive)
same,Potency,[14],39.8 µM (active)
COc1cc2c(cc1OC)-c1c(OC)c(OC)c(C=O)c3c1[C@H](C2)N(C)CC3,Potency,[5],inactive
same,outcome,[4],inactive
